# Laboratory results from PubChem BioAssay (NCATS).
# Records with an inconclusive call do not appear. Where a call stands in place of a potency, no number is given. Calls of active or inactive are those of the source. Calls follow the shape of the dose curve; as a rule, active = well fitted activation curve with a large enough effect; inconclusive = small, poorly fitted or top-dose-only effect; inactive = flat fitted curve, though single readings scatter.
# Test: Primary redox qHTS assay for identification of artifact compounds. (AID 1845223)
# Conditions: Amplex Red/HRP redox cycling with DTT, fluorescence; series mostly up to 53.8 µM
# Outline: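 Amplex Red (25 uM) and HRP (250 mU/mL) in HBSS, with compounds for 15 min, then 250 uM DTT for 30 min, room temperature, dark. Fluorescence 525/598 nm read; normalized to DMSO and 10 uM DA3003; Hill fit.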
Compound,Potency,redox activity (% of DA3003)
C=C[C@H]1[C@H](O[C@@H]2O[C@H](CO)[C@@H](O)[C@H](O)[C@H]2O)OC=C2C(=O)OCC[C@]21O,inactive,–
C/C=C1/[C@H](O[C@@H]2O[C@H](CO)[C@@H](O)[C@H](O)[C@H]2O)OC=C(C(=O)OC)[C@H]1CC(=O)O[C@@H]1O[C@H](CO)[C@@H](O)[C@H](O)[C@H]1O,inactive,–
C[C@]12CCC[C@](C)(C(=O)O)C1CCC13C=C(CO)C(CCC12)C3 (stereo partly drawn),inactive,–
NCc1ccc(OCCCc2sc(-c3ccc4c(c3)/C(=N/Nc3nc5ccccc5s3)CCC4)nc2C(=O)O)cc1,inactive,–
O=C(O[C@@H]1O[C@H](CO)[C@@H](O)[C@H](O)[C@H]1O)c1c(O)cc(O)cc1/C=C/c1ccccc1,inactive,–
CC(=O)OC[C@@]12[C@H](O)C[C@]3(C)C(=CCC4[C@@]5(C)CC[C@H](O[C@@H]6O[C@H](C(=O)O)[C@@H](O[C@@H]7O[C@H](CO)[C@@H](O)[C@H](O)[C@H]7O)[C@H](O)[C@H]6O[C@@H]6O[C@H](CO)[C@@H](O)[C@H](O)[C@H]6O)[C@](C)(CO)C5CC[C@]43C)[C@@H]1CC(C)(C)[C@@H](OC(C)=O)[C@@H]2O (stereo partly drawn),–,7.21% [at 11.5 µM] (inactive)
C=CC(C)(O)CC/C=C(\C)C(=O)OC1CC2(C(=O)O)CCC3(C)C(=CCC4C5(C)CCC(OC6OC(COC7OCC(O)C(O)C7O)C(O)C(OC7OCC(O)C(O)C7O)C6OC6OC(CO)C(O)C(O)C6OC6OCC(O)C(O)C6O)C(C)(C)C5CCC43C)C2CC1(C)C (stereo not drawn),–,11.8% [at 11.5 µM] (inactive)
CC(=O)OCC(=O)O[C@@H]1[C@H]2[C@@H](OC(=O)c3ccccc3)[C@@H](C)C[C@]2(O)[C@H](OC(C)=O)C2(C)[C@H]3CC(C)(C)C(=O)[C@@H]3CC1(OC(C)=O)[C@@H]2OC(C)=O (stereo partly drawn),inactive,–
C=CC1(C)CC(OC(=O)C(=C)C(O)COC(C)=O)C(C(=C)C(=O)OC)C(O)C1C(=C)CO (stereo not drawn),inactive,–
COc1cc(C2OCC3C(c4ccc(OC5OC(CO)C(O)C(O)C5O)c(OC)c4)OCC23)ccc1O (stereo not drawn),inactive,–
C[C@@H]1C(=O)O[C@H]2[C@H]1CC[C@@]1(C)C(=O)C=C[C@](C)(O)[C@H]21,inactive,–
COC(=O)C1=CO[C@@H](O[C@@H]2O[C@H](COC(=O)/C=C/c3cc(OC)c(O)c(OC)c3)[C@@H](O)[C@H](O)[C@H]2O)[C@@H]2C(CO)=CC[C@H]12,inactive,–
COc1c(OC2OC(CO)C(O)C(O)C2O)ccc(O)c1C(=O)OCc1ccccc1O[C@@H]1O[C@H](CO)[C@@H](O)[C@H](O)[C@H]1O (stereo partly drawn),inactive,–
O=C1[C@H](O[C@@H]2O[C@H](CO)[C@@H](O)[C@H](O)[C@H]2O)Oc2ccccc2N1O,inactive,–
C[C@@H]1CC[C@H]2C(C)(C)[C@H](O)[C@H](O)C[C@]2(C)[C@@]12Cc1c(O)cc3c(c1O2)CNC3=O,inactive,–
Cc1ccc(C(=O)Nc2ccc(Oc3cc4cnn(C)c4cc3-c3cn[nH]c3)c(F)c2)c(=O)n1-c1ccc(F)cc1,inactive,–
COc1ccc(/C=C/C(=O)O[C@H]2[C@@H]3C=CO[C@@H](O[C@@H]4O[C@H](CO)[C@@H](O)[C@H](O)[C@H]4O)[C@@H]3[C@@]3(CO)O[C@@H]23)cc1O,inactive,–
CNC(=O)c1ccc(Nc2ncc(C(F)(F)F)c(NCc3nccnc3N(C)S(C)(=O)=O)n2)cc1,inactive,–
COC(=O)[C@@H]1C2CC3c4[nH]c5ccccc5c4CCN3CC2CC[C@@H]1O (stereo partly drawn),inactive,–
COc1cccc(-n2nc(C(=O)O)cc2-c2ccc(C3CCCCC3)c(Cl)c2)c1,inactive,–
FC(F)(F)c1cc(C(F)(F)F)c2ccc3nc(-c4nnco4)cn3c2n1,inactive,–
C=C1CC[C@@H]2[C@](C)(CC[C@H](O)[C@@]2(C)CCC=C(C)C)[C@@H]1Cc1c[nH]c2ccccc12,inactive,–
CC1OC(OC2C(CO)OC(OCC3OC(OC(=O)C45CCC(C)(C)CC4C4=CCC6C7(C)CCC(OC8OC(C(=O)O)C(O)C(OC9OC(CO)C(O)C(O)C9O)C8O)C(C)(C)C7CCC6(C)C4(C)CC5)C(O)C(O)C3O)C(O)C2O)C(O)C(O)C1O (stereo not drawn),–,7.33% [at 11.5 µM] (inactive)
NCc1c[nH]c(=S)n1C1CCc2c(F)cc(F)cc2C1 (stereo not drawn),inactive,–
CC(C)c1nc(N(C)S(C)(=O)=O)nc(-c2ccc(F)cc2)c1/C=C/[C@@H](O)C[C@@H](O)CC(=O)O,inactive,–
COC1(CC(C)C)NC(=O)C(O)(Cc2ccccc2)NC1=O (stereo not drawn),inactive,–
CN(C)c1cccc(-c2c3c(=O)n(-c4ccccc4Cl)[nH]c3cc(=O)n2C)c1,inactive,–
CC1CCC2(C)C(CC(O)C(O)C23CO3)C1(C)CCC1=CC(=O)OC1O (stereo not drawn),inactive,–
